# In publication PMC5540273 (PLoS ONE, 2017):
# Read-outs that look alike come from different tables or passages of the source.
# How the values were obtained:
# [1] = tested on: FYN; details: concentration: 1 μM, replicates: in singlicate; n = 1
# [2] = tested on: GAK; details: concentration: 1 μM, replicates: in singlicate; n = 1
# [3] = tested on: T1, GCN2(Kin.Dom.2,S808G); details: concentration: 1 μM, replicates: in singlicate; n = 1
# T1 construct: gene EIF2AK4
# [4] = tested on: GRK1; details: concentration: 1 μM, replicates: in singlicate; n = 1
# [5] = tested on: T2, GRK2; details: concentration: 1 μM, replicates: in singlicate; n = 1
# T2 construct: gene ADRBK1
# [6] = tested on: T3, GRK3; details: concentration: 1 μM, replicates: in singlicate; n = 1
# T3 construct: gene ADRBK2
# [7] = tested on: GRK4; details: concentration: 1 μM, replicates: in singlicate; n = 1
# [8] = tested on: GRK7; details: concentration: 1 μM, replicates: in singlicate; n = 1
# [9] = tested on: GSK3A; details: concentration: 1 μM, replicates: in singlicate; n = 1
# [10] = tested on: GSK3B; details: n = 1
# [11] = concentration: 1 μM, replicates: in singlicate
# 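Further: KINOMEscan kinase panel screen.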
SMILES,%Inh [1] [%],%Inh [2] [%],%Inh [3] [%],%Inh [4] [%],%Inh [5] [%],%Inh [6] [%],%Inh [7] [%],%Inh [8] [%],%Inh [9] [%],"%Inh [10, 11] [%]",%Inh ([10]; 1 µM) [%]
Cc1ccc(O)cc1Nc1ccnc2cc(-c3ccc(CN4CCCCC4)o3)ccc12 [GW557777],99.7,99.6,0,0,0,0,13,0,0,0,–
Cc1ccc(O)cc1Nc1ccnc2ccc(C(C)(C)C)cc12 [GW856805],96.5,61,5,28,0,28,17,37,0,28,–
CN(C)c1ncnc2nc[nH]c12 [SKF-31736],0,0,0,43,0,0,38,0,1,28,–
NCCC(NC(=O)c1cc(Br)c(-c2ccnc3[nH]ccc23)s1)c1ccccc1.O=C(O)C(F)(F)F.O=C(O)C(F)(F)F (centres unmarked) [GSK1307810],0,83,0,100,82,96.4,72,89,0,20,–
Cc1cc(-c2c(-c3ccc(F)cc3)ncn2CCCN2CCOCC2)nc(N)n1 [SB-222517],0,5,0,31,0,4,20,0,0,32,–
CCn1c(-c2nonc2N)nc2c(-c3ccccc3)ncc(OCCCN)c21.O=C(O)C(F)(F)F.O=C(O)C(F)(F)F [GSK260205],0,83,0,0,0,63,0,0,15,17,–
COc1cc(Nc2nccc(N3CCC(NS(=O)(=O)c4ccc(NC(C)=O)cc4)CC3)n2)cc(OC)c1OC [GSK1379825],67,44,0,0,62,44,0,0,0,10,–
CC(C)NCC(Cc1ccccc1)NC(=O)c1cc(Br)c(-c2ccnc3[nH]ccc23)s1.Cl.Cl (centres unmarked) [GSK1383281],2,51,33,72,79,87,0,91.5,7,0,–
Cl.O=C(Nc1ccc(Oc2ccc3[nH]c(NC(=O)c4ccco4)nc3c2)cc1)Nc1cc(C(F)(F)F)ccc1F [GW683134],42,0,10,0,0,11,100,0,0,9,–
CN1CCN(Cc2ccc(NC(=O)Nc3ccc(N(C)c4ccnc(Nc5ccc(CS(C)(=O)=O)cc5)n4)cc3)cc2)CC1.Cl [GW827654],40,36,17,9,27,21,86,3,4,32,–
O=C1NC(=O)C(c2ccccc2Cl)=C1Nc1cccc(Cl)c1 [SB-342409],22,7,0,13,0,36,26,0,45,–,33
CC(C)(C)c1ccc(C(=O)Nc2cn3cc(-n4ccnc4)ccc3n2)cc1,21,0,27,42,51,0,12,21,2,14,–
Cc1cc(-c2ccnc(Nc3cccc(C#N)c3)n2)cc(C)c1O [GSK1440913],0,79,0,6,0,0,90.7,0,93.8,26,–
O=C(Nc1n[nH]c2nc(-c3ccccc3O)ccc12)C1CC1 [SB-711880],0,0,26,49,0,0,28,12,87,–,53
O=C(Nc1n[nH]c2cc(-c3cccs3)ccc12)C1CC1 [SB-731284],0,0,0,56,0,0,47,0,52,–,57
Nc1ncc(-c2ccc3nccc(-c4ccncc4)c3c2)cc1S(=O)(=O)N1CCCCC1 [GSK1693850],0,11,4,21,0,0,8,11,22,13,–

SMILES,%Inh [1] [%],%Inh [2] [%],%Inh [3] [%],%Inh [4] [%],%Inh [5] [%],%Inh [6] [%],%Inh [7] [%],%Inh [8] [%],%Inh [9] [%],"%Inh [10, 11] [%]",%Inh ([10]; 1 µM) [%]
COc1cccc2c(-c3ccncc3)c(-c3ccc(F)cc3)nn12 [GW468513],27,83,18,0,0,38,0,0,4,3,–
CNc1nccc(-c2ccc3c(N)n[nH]c3c2)n1 [GSK2206003],17,69,0,0,15,23,46,14,14,0,–
Nc1ncnc2scc(-c3ccc(NC(=O)Cc4cc(F)ccc4F)cc3)c12.O=C(O)C(F)(F)F [SB-731254-M],0,26,19,24,0,0,15,29,3,24,–
COC(=O)Nc1nc2ccc(Oc3ccc(NC(=O)Nc4cc(C(F)(F)F)ccc4F)cc3)cc2[nH]1.Cl [GW654607],54,0,6,0,0,0,11,0,4,9,–
CC(=O)Nc1cn2nc(Oc3cccc(NC(=O)c4cccc(C(F)(F)F)c4)c3)ccc2n1,96.7,0,37,0,0,0,1,0,20,0,–
Cn1cc(-c2ccc3c(c2)CCN3C(=O)Cc2cc(F)cc(F)c2F)c2c(N)ncnc21 [GSK2634140],0,17,40,11,0,0,0,0,0,1,–
CN(c1ccc2c(c1)nc(NCc1ccccc1)n2C)c1ccnc(Nc2ccc(CS(C)(=O)=O)cc2)n1.Cl [GW811603],69,0,0,0,35,8,33,16,0,0,–
Cc1ccc(-c2ccc3occ(-c4ccc(S(C)=O)cc4)c3c2)nn1 (centres unmarked),0,0,1,12,0,0,7,0,3,0,–
Cc1cccc(Nc2nc(NCCN)ncc2C(N)=O)c1 [GSK1292139],48,65,41,0,0,0,15,0,6,11,–
Cc1ccc(Nc2ccnc(Nc3ccc(C)c(F)c3)n2)cc1O.Cl [GW582868],79,53,36,100,0,70,0,0,14,7,–
COC(=O)Nc1nc2ccc(Oc3ccc(CC(=O)Nc4cc(C(F)(F)F)ccc4F)cc3)cc2[nH]1 [GW680903],37,0,2,0,0,66,0,0,5,0,–
c1ccc(Oc2ccc(Nc3ccnc4cc(-c5ccc(CN6CCCCC6)o5)ccc34)cc2)nc1 [GW567143],74,79,24,0,0,8,0,0,4,8,–
Cl.N#CCc1ccc(Nc2nccc(Nc3ccc(Oc4ccccc4)cc3)n2)cc1 [GW639905],74,31,36,0,0,45,0,0,0,8,–
CCNc1nccc(-c2c(-c3ccc(F)cc3)ncn2C2CCN(C)CC2)n1,0,57,0,0,0,0,0,0,21,0,–
CSc1ccc(NC2=C(c3ccc(Cl)cc3)C(=O)NC2=O)cc1 [SB-317658],4,12,0,2,21,12,5,26,37,–,0
COc1ccc(C)c(Nc2ccnc(Nc3ccc(-c4cnc[nH]4)cc3)n2)c1.Cl [GW784041],56,52,100,0,0,0,27,15,32,0,–
